Results filed as inconclusive are left out. Active and inactive are the calls of the source. No rule for the calls is given here.

The text below walks through data of PubChem BioAssay.

The target in test [1] is L-lactate dehydrogenase (Plasmodium falciparum (isolate CDC / Honduras)) (UniProt Q27743). The test is described as follows: PfLDH activity inhibition – cell lysate, 3D7 strain, counter-screen for P. falciparum growth inhibition project (AID 2304).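 Also: 0% = vehicle and 100% = reference inhibitor.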 To be noted: P. falciparum 3D7 crude extract, LDH APAD/NBT absorbance; at 2 µM; stronger effect = higher value.
Test [2] in a line: inhibition of 3D7 malaria parasite growth – strain 3D7 (AID 2306).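 Also: 0% = DMSO wells and 100% = chloroquine plus artemisinin control wells.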 As to conditions: P. falciparum 3D7 erythrocytic growth, LDH absorbance, 72 h; at 2 µM; stronger effect = higher value.
A short description of test [3]: rescue of PC12 cells from polyQ htt toxicity – LDH release (AID 1610). To be noted: PC12 mutant huntingtin toxicity, final LDH at 4 uM, stronger effect = lower value. Background: Release of lactate dehydrogenase indicates damage to the cell membrane.

Sequence of L-lactate dehydrogenase (Plasmodium falciparum (isolate CDC / Honduras)) (Q27743 whole entry, looked up): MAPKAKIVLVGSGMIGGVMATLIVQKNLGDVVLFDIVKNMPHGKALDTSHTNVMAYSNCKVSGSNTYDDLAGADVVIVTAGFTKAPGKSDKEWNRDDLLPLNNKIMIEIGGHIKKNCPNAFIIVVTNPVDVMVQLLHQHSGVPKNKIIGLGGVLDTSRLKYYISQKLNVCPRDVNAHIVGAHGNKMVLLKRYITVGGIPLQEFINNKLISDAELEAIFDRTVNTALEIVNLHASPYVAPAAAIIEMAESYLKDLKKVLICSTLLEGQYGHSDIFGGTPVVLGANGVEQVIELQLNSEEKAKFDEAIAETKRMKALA

As a reminder, the inhibition is the share of the control response that was lost under treatment. For `COc1cc(Cc2cnc(N)nc2N)cc(OC)c1OC`, the inhibition in test [1] was 3% (inactive). In addition, the growth inhibition in test [2] is 88% (active). The compound `CC(C)(C)c1ccc(C(O)CCCN2CCC(C(O)(c3ccccc3)c3ccccc3)CC2)cc1` (stereo not drawn) yielded a normalised LDH release in test [3] of 1.
